The text below walks through data of PubChem BioAssay AID1445 (SRMLSC, 2008).

Hit rate of the full screen: of about 220,000 compounds, about 910 (0.41%) were called active. This excerpt belongs to a sample that is enriched for actives. Entries with a potency or affinity are not part of this list. Unmarked numbers belong to inactive results.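 The calls were made as follows: active = primary inhibition above the hit cutoff, then over 50% inhibition at one or more dose response concentrations (cut at about 23% in these data, passing the limit was not always enough); inconclusive = conflicting primary data, or primary hits not chosen for dose response; inactive = low primary inhibition, or under 50% at every dose.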

Sequence of Aminopeptidase N (Plasmodium falciparum (isolate 3D7)) (O96935 whole entry, looked up): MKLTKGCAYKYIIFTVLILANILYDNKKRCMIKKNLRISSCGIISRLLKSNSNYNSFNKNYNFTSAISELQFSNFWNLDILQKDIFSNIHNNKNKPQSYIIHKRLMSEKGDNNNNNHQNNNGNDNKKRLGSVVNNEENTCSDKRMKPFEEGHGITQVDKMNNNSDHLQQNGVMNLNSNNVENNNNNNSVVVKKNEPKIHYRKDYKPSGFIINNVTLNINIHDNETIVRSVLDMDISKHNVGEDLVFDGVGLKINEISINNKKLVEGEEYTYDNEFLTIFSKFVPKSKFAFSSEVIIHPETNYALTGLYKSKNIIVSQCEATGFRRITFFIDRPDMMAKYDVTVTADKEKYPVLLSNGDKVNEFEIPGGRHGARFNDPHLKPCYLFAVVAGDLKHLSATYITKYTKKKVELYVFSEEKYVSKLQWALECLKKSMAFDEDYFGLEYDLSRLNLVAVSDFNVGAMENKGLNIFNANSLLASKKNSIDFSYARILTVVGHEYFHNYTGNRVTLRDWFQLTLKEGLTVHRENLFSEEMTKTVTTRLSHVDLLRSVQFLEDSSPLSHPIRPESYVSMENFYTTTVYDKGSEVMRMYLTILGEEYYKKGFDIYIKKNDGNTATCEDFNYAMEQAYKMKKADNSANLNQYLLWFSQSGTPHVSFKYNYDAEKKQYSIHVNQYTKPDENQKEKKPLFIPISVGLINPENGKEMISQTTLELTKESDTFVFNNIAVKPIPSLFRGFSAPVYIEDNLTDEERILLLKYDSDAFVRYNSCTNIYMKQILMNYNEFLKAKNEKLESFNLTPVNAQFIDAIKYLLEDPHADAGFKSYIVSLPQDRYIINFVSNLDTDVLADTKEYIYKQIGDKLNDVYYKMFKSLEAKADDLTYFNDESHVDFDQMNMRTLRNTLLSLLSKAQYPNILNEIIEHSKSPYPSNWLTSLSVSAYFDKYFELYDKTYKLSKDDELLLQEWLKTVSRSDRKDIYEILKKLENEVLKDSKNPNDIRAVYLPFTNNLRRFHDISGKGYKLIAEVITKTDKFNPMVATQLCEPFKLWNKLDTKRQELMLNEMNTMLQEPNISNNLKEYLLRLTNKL

The assay has as its target Aminopeptidase N (Plasmodium falciparum (isolate 3D7)) (UniProt O96935). The assay is described as follows: P. falciparum M1AAP inhibitors, biochemical, fluorogenic H-Leu-NHMec substrate, 1536-well (AID 1445).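 Also: plate controls were DMSO full reaction for no effect and no enzyme background for full effect.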 To be noted: recombinant M1AAP, H-Leu-NHMec fluorogenic kinetic assay; at 30 µM, hits give high values unless noted.
For `O=[n+]1c2c(n([O-])c3ccccc31)CCCC2`, the inhibition was 2.78%.
In the case of `Cc1ccccc1C(=O)NC1CCN(CC(=O)Nc2ccc3c(c2)OCCO3)CC1` it was -1.09%; in that of `COc1ccc(/C=C/C(=O)NCC2COc3ccccc3O2)c(OC)c1` (stereo not drawn), 6.8%; in that of `COc1cc(/C=C2/NC(=O)N(Cc3ccccc3F)C2=O)cc(OC)c1O`, 11%.
In the case of `CCN1C(=O)/C(=C2\SC(=S)N(CCCOC)C2=O)c2ccccc21` it was 0.63%.
For `COC(=O)[C@H](CC(C)C)NC(=O)NCc1ccc(Cl)cc1` the value was 5.26%; for `CS(=O)(=O)c1ccc(Cl)c(NC(=O)COC(=O)c2cccc(C#N)c2)c1`, 6.76%.
For `CCOC(=O)NC(=O)/C(C#N)=N\Nc1cccc(Cl)c1`, the inhibition was 1.92%.
For `COc1ccc(NC(=O)CSc2c(C)n[nH]c2C)cc1` the value was 0.25%.
In the case of `Nn1c(SCC(=O)NC2CCCCC2)nnc1-c1ccccc1` it was 3.83%; in that of `C/C(=N/N1CCN(c2ccccn2)CC1)c1ccc([N+](=O)[O-])cc1`, -1.3%.
For `COc1ccc(C(=O)/C(C#N)=N/Nc2cccc([N+](=O)[O-])c2)cc1` the value was 12.4%; for `Cc1ccc(C(=O)Nc2ccc(Oc3ccc(C(=O)O)c(C(=O)O)c3)cc2)cc1C`, 5.36%; for `COc1cccc(C(=O)/C(C#N)=N/Nc2cccc(-c3ccnc(C)n3)c2)c1`, 8.84%.
Regarding `CC(C)(C)N1C(=O)c2ccccc2NC(=O)N1Cc1ccc(Br)cc1`, the inhibition is 2.07%.
Regarding `CN(C)C(=O)CN1C(=O)C2CCCCN2C(=O)c2ccccc21` (stereo not drawn), the inhibition was 8.25%.
For `O=C(Cn1nc2ccccc2n1)N/N=C/c1cc([N+](=O)[O-])ccc1O` the value was 37.9%.
For `O=C(COC(=O)c1ccccc1NC(=O)c1ccco1)NCc1ccc2c(c1)OCO2` the value was -2.79%; for `O=C(CSc1nnc(CCCN2C(=O)c3cccc4cccc(c34)C2=O)n1-c1ccccc1)NCCCO`, 13.2%; for `Cc1csc(SCC(=O)NC2CCCCC2)n1`, -5.21%.
For `CC(/C=C1\SC(=S)N(C(C(=O)O)C(C)C)C1=O)=C\c1ccccc1` (stereo not drawn) the value was 14%; for `CC(=O)Nc1ccc(S(=O)(=O)Nc2nc3ccccc3nc2Nc2ccc(O)cc2)cc1`, 29.4%; for `O=C(COc1ccc(Br)cc1CO)Nc1ccccc1`, 9.17%.
As for `COc1nnc(-c2ccc(N3CCOCC3)c(NC(C)=O)c2)c2ccccc12`, the inhibition is 4.98%.
For `CCCn1cc(S(=O)(=O)CC(=O)Nc2ccc(OC)cc2OC)c2ccccc21` the value was -0.94%.
Turning to `COc1cc(NS(=O)(=O)c2ccc(NC(=S)NC(=O)c3ccco3)cc2)nc(OC)n1`, the inhibition was 16.3%.
For `Cc1ccc(S(=O)(=O)N(C)C)cc1NC(=O)COC(=O)c1sc2cc(Cl)ccc2c1Cl` the value was -0.59%; for `CC(C)(C)NC(=O)NC(=O)CN1CCN(c2cccc(Cl)c2)CC1`, -0.55%; for `Cc1[nH][nH]c(=O)c1C(c1ccc(O)c([N+](=O)[O-])c1)c1c(C)[nH][nH]c1=O`, 14%.
For `Cc1ccccc1-c1cnn(-c2cccc([N+](=O)[O-])c2)c1N` the value was 1.77%; for `CCOc1cc(/C=C2/SC(=O)N(CC(=O)N3CCc4ccccc4C3)C2=O)ccc1OCC(=O)O`, 12.8%; for `O=c1nc(N2CCCC2)nc(Nc2ccccc2)[nH]1`, 9.86%.
`Cc1ccc(S(=O)(=O)Nc2ccccn2)cc1[N+](=O)[O-]`: the inhibition is 2.61%.
Take `COc1ccc(NS(=O)(=O)c2cc(NC(=O)c3ccccc3F)ccc2N2CCCC2)cc1`: the inhibition was 3.17%.
`Nc1cc(=O)[nH]c(SCC(=O)Nc2ccccc2-c2ccccc2)n1`: the inhibition is 2.73%.
For `CCc1cccc(CC)c1NC(=O)c1ccc(-n2cncn2)nc1` the value was 3.55%; for `O=C(NCc1cccs1)C1CCCN(S(=O)(=O)c2ccc3c(c2)OCO3)C1` (stereo not drawn), 8.66%.
For `CCn1cnc2c1c(=O)n(CC(=O)Nc1cc(C)on1)c(=O)n2Cc1ccccc1` the value was -3%.
In the case of `CCN(CC)CCCNC(=O)C(C)n1c2ccccc2c2nc(=O)cc(C)n21` (stereo not drawn) it was 3.31%.
Regarding `Cc1ccc(N(C(=O)C2CCC(=O)N2)C2(C(=O)NC3CCCCC3)CCCCC2)cc1` (stereo not drawn), the inhibition is 3.72%.
In the case of `COc1nc(Nc2ccc([N+](=O)[O-])cc2)nc(NC2CCCCC2)n1` it was 8.38%; in that of `O=C(Nc1ccc2snnc2c1)N1CCSCC1`, 6.62%; in that of `COC(=O)COc1ccc(=O)n(-c2ccccc2)n1`, 2.11%.
For `COc1cc(/C=C/c2nc(-c3ccccc3O)n[nH]2)cc(OC)c1OC` the value was 1.7%; for `Cc1ccc(N(Cc2ccccc2F)S(C)(=O)=O)cc1C`, -9.52%; for `CCCOc1nc2c(c(=O)n(C)c(=O)n2C)n1C`, 2.15%.
`COc1ccccc1NS(=O)(=O)c1ccc(Cl)c(NC(=S)NC(=O)C2CCCC2)c1`: the inhibition was 6.44%.
For `Cc1c(C)c2ccc(Oc3ccc([N+](=O)[O-])cc3C(F)(F)F)c(C)c2oc1=O` the value was 6.61%; for `CCOc1cc(CNc2ccccc2)cc(Br)c1OCc1ccccc1F`, 6.06%.
Take `CCc1ccc2nc(N3C(=O)C(O)=C(C(=O)c4ccco4)C3c3cccs3)sc2c1` (stereo not drawn): the inhibition is 14.9%.
For `CCO/C=C1\C(=O)N(c2ccccc2)C(=O)c2ccccc21` the value was -1.51%; for `Cc1ccc(-c2nnn(CC(=O)N(Cc3ccco3)C(C(=O)NC3CCCC3)c3cccs3)n2)o1` (stereo not drawn), 0.46%; for `Cc1ccc(NC(=O)CN(C)CC(=O)Nc2ccccc2Oc2ccccc2)cc1`, -4.16%.
In the case of `CC(C)Nc1nc(NNc2nc(Cl)nc(NC(C)(C)C)n2)nc(NC(C)C)n1` it was -3.65%; in that of `Cc1ccc(NC(=O)Cn2c(/C=C/c3ccccc3)nc3ccccc32)cc1C`, 7.46%.
For `Cc1ccc(CNC(=O)CCc2ccc(S(=O)(=O)NCC(C)C)cc2)cc1` the value was 8.45%.
Turning to `Cc1ccc(Nc2nnc(SCC(=O)NC(Cc3c[nH]c4ccccc34)C(=O)O)s2)cc1` (stereo not drawn), the inhibition is 22%.
In the case of `Cc1cc(C(=O)COC(=O)c2ccc(N)c([N+](=O)[O-])c2)c(C)n1-c1ccc2c(c1)OCO2` it was 4.88%; in that of `CCCc1ccc(-c2cc(NC(=O)CSc3n[nH]c(N)n3)n(-c3ccccc3)n2)cc1`, -9.14%; in that of `O=C(COC(=O)c1cccc(C(=O)OCC(=O)NCc2ccc(F)cc2)n1)NCc1ccc(F)cc1`, 5.21%.
In the case of `CNC(=S)N/N=C(\C)c1ccc2c(c1)OCO2` it was 6.47%; in that of `O=C(CN1CCC(NC(=O)c2ccc(Br)cc2)CC1)NCc1cccs1`, 17.5%.
For `CCCCc1ccc(NC(=O)COc2ccc(C(=O)Nc3ccccc3C)cc2)cc1` the value was -2.91%.
With `COc1ccc(NC(=O)C2OC3OC(C)(C)OC3C3OC(C)(C)OC23)cc1` (stereo not drawn), the inhibition was 6.98%.
In the case of `O=C(O)c1ccc(N2C(=O)c3cccc4c(C(=O)O)ccc(c34)C2=O)cc1` it was 10.1%; in that of `O=C(NCc1ccco1)C1CCCN(S(=O)(=O)c2cccc3nsnc23)C1` (stereo not drawn), 5.11%.
In the case of `Cc1ccc(CNC(=O)CN(CCc2ccccc2)S(C)(=O)=O)cc1` it was 1.36%.
`Cc1ccc(S(=O)(=O)N2C(=O)/C(=C3\SC(=S)NC3=O)c3ccccc32)cc1`: the inhibition was 16.8%.
For `CC1CCc2nc3ccc(S(=O)(=O)N4CCC(C(=O)N5CCCCC5)CC4)cc3c(C(=O)O)c2C1` (stereo not drawn) the value was 7.8%.
For `CNc1oc(/C=C/c2ccccc2)nc1C#N` the value was 3.76%.
In the case of `CCCc1c(O)nc(SCCN(CC)CC)n(C(=O)c2ccccc2)c1=O` it was 6.49%; in that of `CSc1nc(N(CCO)CCO)c2sc3nc(-c4ccco4)c4c(c3c2n1)CCC4`, 27.5% (active).
Consider `COc1ccc(OC)c(C(C)NC(=O)c2ccc(Br)cc2)c1` (stereo not drawn), for which the inhibition is 6.29%.
In the case of `COc1ccc(S(=O)(=O)N2CCOCC2)cc1NC(=O)CO/N=C/c1ccccc1OC(F)F` it was 8.16%; in that of `COCCN(C(=O)CN1CCN(S(=O)(=O)c2ccc(F)cc2)CC1)c1c(N)n(Cc2ccccc2)c(=O)[nH]c1=O`, 7.35%.
For `c1ccc(OCc2nn3c(-c4ccco4)nnc3s2)cc1` the value was -2.34%.
In the case of `CCCCNC(=S)NNC(=O)CCn1cc(C)cn1` it was 4.21%.
As to `CCOC(=O)N1CCN(C(=O)CCCOc2ccccc2)CC1`, the inhibition is 3.31%.
Consider `CC1(CC(=O)N/N=C/c2cc([N+](=O)[O-])c(O)cc2O)OCCO1`, for which the inhibition is 9.24%.
In the case of `O=C(Cn1cc(C(F)(F)F)ccc1=O)N1CCN(S(=O)(=O)c2ccc(Cl)cc2)CC1` it was 0.58%; in that of `Cc1ccc(S(=O)(=O)N2CCCCC2)cc1NC(=O)CSc1nnc(N)s1`, 11.9%.
For `COC(=O)/C(C#N)=C/c1ccc(-c2ccc(S(N)(=O)=O)cc2)o1` the value was -5.9%.
Regarding `CCn1c(COc2cccc(C)c2C)nnc1SCC(=O)Nc1cc(C)on1`, the inhibition was 7.39%.
For `Cc1oc(C(=O)O)cc1COc1ccc2c3c(c(=O)oc2c1C)CCC3` the value was 7.51%; for `CCn1c(SCC(=O)NCC2CCCO2)nnc1-c1ccccc1` (stereo not drawn), 1.77%.
For `COc1cc(/C=C2\SC(=S)N(N(C)c3ccccc3)C2=O)ccc1O` the value was 3.49%; for `C=CCc1cccc(/C=N/NC(=O)c2ccccc2Br)c1O`, -2.15%; for `N=c1c2c3c(sc2nc2n1CCC2)CCCC3`, 7.32%.
As to `NC(=O)N/N=C/c1ccc(-c2ccc([N+](=O)[O-])cc2)o1`, the inhibition was 2.91%.
On to `O=C1CC(c2ccco2)CC(O)=C1C=Nc1cc(Cl)cc(Cl)c1` (stereo not drawn), for which the inhibition was -0.66%.
For `c1ccc(-c2nc3nc4ccccc4nc3n2CC2CCCO2)cc1` (stereo not drawn) the value was 15.8%.
Take `Cc1nnc(-n2ncc(C#N)c2N)c2nn(-c3cccc(Cl)c3)c(C)c12`: the inhibition is 0.94%.
For `COC(=O)C1=C(C)NC(C)=C(C(=O)OC)C1c1ccc(-c2cccc([N+](=O)[O-])c2)o1` the value was 7.62%.
